Common to all, as to test: log2 fold change, soluble protein after heating vs DMSO (PISA); higher = thermal stabilisation; K562 lysate, 10 uM; active = over 0.2 and 3.5 SD of the protein, either way, in both replicates (recomputed)
Compound in one assay: C#Cc1cccc(Nc2ncnc3cc(OCCOC)c(OCCOC)cc23)c1 [erlotinib]
An outline of the steps: (§1)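 A 30 min treatment with 10 μM compound was applied to crude K562 extract at 1 mg/mL protein in PBS pH 7.4 with 1 mM MgCl2. Heating for 3 min spanned 48°C-58°C, after which aliquots were pooled, adjusted to 0.5% NP-40 at 4°C and spun at 21,000xg for 90 min. TMTpro 16plex LC-MS/MS of the supernatant, with channel sums equalised, gave values recorded as log-two fold change in thermal stability against solvent controls, from duplicates.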

Compound in assay [1]: C/C(=N\NC(=O)C1=CC(=CC=C1)S(=O)(=O)N2CCOCC2)/C3=C(C=CC(=C3)Cl)O
In outline:
as §1

Compound in assay [2]: C1=CC(=CC=C1C2=NC3=C(N2)C=C(C=C3)C(=O)N)OC4=CC=C(C=C4)Cl
An outline of the steps: as §1

Compound in assay [3]: C1=CC2=C(C=CC(=C2)/C=C\3/C(=O)NC(=NCC4=CC=CS4)S3)N=C1
In outline:
as §1

Compound in assay [4]: C1=CC2=NC=CN=C2C=C1/C=C/3\C(=O)NC(=O)S3
In outline:
as §1

Compound in assay [5]: C1=CC=C(C=C1)C2=NC(=C(N2)C3=CC=NC=C3)C4=CC(=C(C=C4)Cl)O
An outline of the steps:
as §1

Compound in assay [6]: C1=CC=C2C(=C1)C3=NNC4=CC=CC(=C43)C2=O
In outline:
as §1

Compound in assay [7]: C1CCN(C1)C(=O)NC2=CC=CC(=C2)NC3=NC=C(C(=N3)NCCC4=CN=CN4)Br
An outline of the steps:
as §1

Compound in assay [8]: C1CN(CCC1(CC2=CC=C(C=C2)Cl)N)C3=NC=NC4=C3C=CN4
An outline of the steps: as §1

Compound in the next assay: C1COCCN1CCN2C3=CC=CC=C3N=C2NC(=O)C4=CC(=CC=C4)[N+](=O)[O-] [IRAK-1-4 Inhibitor I]
In outline:
as §1

Of roughly 8,800 targets only a part is listed; those with a hit were picked by preference. About 0.5% of all pairs of compound and target were hits. A number with no mark means an inactive call.

UniProt P51825, sequence (P51825 whole entry, looked up): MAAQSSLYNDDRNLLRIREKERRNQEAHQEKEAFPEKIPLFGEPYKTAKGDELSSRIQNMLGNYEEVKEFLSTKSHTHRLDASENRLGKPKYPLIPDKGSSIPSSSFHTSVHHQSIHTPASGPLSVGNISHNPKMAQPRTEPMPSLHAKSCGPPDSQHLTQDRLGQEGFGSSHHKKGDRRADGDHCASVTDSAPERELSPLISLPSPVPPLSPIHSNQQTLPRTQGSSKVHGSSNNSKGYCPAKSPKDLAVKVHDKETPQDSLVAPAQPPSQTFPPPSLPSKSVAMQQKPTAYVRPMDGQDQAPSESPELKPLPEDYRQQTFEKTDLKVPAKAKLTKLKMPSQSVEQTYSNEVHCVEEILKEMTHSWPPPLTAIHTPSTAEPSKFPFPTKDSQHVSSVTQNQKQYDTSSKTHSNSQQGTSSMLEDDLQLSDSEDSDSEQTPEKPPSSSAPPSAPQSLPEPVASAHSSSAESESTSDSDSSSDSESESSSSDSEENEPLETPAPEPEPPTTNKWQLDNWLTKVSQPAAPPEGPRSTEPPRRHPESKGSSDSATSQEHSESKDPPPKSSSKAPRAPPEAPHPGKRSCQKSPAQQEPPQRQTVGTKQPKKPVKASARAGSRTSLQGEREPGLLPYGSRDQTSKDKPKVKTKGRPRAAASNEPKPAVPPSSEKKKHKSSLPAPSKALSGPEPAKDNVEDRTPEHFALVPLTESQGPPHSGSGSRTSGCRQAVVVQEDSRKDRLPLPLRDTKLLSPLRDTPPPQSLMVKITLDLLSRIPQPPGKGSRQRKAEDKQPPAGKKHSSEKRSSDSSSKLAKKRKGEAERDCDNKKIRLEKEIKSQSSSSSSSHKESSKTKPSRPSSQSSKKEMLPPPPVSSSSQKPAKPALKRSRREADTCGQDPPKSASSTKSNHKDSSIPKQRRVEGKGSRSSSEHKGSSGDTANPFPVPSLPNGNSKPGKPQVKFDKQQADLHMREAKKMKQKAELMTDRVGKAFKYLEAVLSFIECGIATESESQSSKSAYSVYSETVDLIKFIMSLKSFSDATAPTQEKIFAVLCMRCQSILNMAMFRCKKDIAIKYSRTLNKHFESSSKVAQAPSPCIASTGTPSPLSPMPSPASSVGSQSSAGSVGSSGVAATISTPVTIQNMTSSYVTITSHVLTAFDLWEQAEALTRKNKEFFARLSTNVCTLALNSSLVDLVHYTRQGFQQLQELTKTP
UniProt P11310, sequence (P11310 whole entry, looked up): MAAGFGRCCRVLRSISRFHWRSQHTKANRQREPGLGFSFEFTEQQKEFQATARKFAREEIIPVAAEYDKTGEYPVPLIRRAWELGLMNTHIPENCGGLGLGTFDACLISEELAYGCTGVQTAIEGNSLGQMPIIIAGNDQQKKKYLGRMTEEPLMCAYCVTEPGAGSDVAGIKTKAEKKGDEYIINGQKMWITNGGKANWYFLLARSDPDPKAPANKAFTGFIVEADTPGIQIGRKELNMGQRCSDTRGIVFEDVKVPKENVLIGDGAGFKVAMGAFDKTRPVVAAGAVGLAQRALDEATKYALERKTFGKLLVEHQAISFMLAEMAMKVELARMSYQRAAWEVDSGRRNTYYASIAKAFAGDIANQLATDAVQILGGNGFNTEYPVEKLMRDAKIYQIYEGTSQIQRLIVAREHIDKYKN
UniProt Q9NWB6, sequence (Q9NWB6 whole entry, looked up): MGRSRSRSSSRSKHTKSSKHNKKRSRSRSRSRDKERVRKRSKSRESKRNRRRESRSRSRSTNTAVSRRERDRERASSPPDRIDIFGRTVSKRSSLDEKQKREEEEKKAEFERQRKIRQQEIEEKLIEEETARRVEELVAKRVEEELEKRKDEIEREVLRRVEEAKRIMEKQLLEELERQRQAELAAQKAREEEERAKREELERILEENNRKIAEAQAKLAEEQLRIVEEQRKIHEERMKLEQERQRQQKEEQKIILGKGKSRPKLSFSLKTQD
UniProt P30837, sequence (P30837 whole entry, looked up): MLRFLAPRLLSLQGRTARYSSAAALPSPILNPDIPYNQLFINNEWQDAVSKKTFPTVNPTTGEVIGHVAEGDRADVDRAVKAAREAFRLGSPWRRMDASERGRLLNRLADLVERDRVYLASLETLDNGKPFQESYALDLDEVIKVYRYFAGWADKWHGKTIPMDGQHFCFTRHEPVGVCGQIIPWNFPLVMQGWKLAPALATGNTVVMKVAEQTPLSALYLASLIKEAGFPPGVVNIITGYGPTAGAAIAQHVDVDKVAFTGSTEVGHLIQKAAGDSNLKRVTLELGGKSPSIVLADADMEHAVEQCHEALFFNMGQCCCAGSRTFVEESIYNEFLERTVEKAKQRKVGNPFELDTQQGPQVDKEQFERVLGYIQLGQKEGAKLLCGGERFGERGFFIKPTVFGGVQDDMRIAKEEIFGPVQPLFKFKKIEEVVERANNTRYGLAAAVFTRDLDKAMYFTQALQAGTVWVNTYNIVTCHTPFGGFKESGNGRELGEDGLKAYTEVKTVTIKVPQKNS
UniProt Q3SY69, sequence (Q3SY69 whole entry, looked up): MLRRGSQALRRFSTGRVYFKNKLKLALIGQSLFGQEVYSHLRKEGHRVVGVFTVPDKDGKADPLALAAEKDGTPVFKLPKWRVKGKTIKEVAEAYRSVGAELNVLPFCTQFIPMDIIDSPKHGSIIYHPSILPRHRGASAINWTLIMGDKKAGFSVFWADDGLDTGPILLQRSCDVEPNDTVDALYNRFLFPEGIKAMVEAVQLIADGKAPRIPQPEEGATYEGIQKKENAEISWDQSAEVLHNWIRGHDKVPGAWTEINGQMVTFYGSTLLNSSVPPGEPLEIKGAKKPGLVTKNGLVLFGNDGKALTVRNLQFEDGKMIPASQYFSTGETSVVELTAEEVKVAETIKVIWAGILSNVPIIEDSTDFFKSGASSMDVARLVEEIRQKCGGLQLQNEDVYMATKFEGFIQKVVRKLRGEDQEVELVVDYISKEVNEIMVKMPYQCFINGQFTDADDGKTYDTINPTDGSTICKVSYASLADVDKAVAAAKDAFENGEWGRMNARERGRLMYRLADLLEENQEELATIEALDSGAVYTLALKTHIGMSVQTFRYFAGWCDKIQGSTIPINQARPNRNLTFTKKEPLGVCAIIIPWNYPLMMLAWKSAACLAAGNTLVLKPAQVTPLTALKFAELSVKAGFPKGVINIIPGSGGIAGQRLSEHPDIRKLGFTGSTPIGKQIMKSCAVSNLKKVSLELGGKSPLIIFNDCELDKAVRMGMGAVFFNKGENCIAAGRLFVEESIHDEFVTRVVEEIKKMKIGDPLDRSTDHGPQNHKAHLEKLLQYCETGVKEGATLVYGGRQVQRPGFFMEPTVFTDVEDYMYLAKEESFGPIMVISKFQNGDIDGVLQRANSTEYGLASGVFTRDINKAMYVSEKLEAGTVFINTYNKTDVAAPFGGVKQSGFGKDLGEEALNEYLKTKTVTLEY
UniProt Q9NQW6, sequence (Q9NQW6 whole entry, looked up): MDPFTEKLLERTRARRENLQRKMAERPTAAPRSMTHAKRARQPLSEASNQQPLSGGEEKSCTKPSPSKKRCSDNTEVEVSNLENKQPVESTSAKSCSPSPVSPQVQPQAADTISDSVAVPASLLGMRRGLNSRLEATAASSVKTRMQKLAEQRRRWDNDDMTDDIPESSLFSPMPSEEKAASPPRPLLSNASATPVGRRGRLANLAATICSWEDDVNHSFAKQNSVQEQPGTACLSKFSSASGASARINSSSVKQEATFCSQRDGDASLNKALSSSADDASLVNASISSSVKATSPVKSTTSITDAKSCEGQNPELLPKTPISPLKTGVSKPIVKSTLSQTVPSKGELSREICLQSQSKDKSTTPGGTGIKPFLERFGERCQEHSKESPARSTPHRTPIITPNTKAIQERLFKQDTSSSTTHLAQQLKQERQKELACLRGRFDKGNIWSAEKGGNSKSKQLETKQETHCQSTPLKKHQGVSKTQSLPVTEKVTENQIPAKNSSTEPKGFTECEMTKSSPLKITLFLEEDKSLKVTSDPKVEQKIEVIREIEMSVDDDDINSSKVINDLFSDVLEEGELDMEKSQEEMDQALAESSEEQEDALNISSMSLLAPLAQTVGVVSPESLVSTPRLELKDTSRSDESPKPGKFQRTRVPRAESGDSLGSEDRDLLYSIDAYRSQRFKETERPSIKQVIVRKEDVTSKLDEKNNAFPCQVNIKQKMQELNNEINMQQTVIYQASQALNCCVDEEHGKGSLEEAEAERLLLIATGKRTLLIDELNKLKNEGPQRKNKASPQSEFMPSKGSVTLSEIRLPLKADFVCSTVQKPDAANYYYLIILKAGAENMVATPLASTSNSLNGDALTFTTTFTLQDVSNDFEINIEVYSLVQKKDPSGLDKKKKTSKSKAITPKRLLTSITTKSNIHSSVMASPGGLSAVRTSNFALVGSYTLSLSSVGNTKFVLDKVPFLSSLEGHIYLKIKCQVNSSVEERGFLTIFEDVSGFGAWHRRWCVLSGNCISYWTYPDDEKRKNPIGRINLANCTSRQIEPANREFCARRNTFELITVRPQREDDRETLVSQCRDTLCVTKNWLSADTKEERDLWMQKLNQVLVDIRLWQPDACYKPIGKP
UniProt Q6P1M9, sequence (Q6P1M9 whole entry, looked up): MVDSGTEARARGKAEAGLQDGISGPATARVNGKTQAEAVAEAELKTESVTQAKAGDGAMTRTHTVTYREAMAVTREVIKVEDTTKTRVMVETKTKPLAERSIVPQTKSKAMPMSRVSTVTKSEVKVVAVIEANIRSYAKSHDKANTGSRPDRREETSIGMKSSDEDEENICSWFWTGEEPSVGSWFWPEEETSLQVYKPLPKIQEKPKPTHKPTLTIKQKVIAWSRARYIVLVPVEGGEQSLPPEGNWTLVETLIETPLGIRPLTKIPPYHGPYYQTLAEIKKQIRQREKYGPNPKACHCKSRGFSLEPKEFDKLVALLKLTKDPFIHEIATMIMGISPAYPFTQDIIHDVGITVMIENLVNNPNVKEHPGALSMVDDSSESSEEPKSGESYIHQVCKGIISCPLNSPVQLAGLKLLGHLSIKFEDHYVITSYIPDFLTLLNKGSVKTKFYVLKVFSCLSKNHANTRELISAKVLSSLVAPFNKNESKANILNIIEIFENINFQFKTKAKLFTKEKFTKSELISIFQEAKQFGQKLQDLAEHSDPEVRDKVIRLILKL

Turning to ASPH (UniProt Q12797), the log2 fold change in the assay with erlotinib is 0.003; in assay [1], -0.028; in assay [2], -0.013; in assay [3], 0.075; in assay [4] it was -0.011; in assay [5], 0.006. The log2 fold change in [6] was -0.022; in assay [7] it was -0.011; in assay [8] it was 0.01; with IRAK-1-4 Inhibitor I, -0.016.
Turning to ARMCX5 (UniProt Q6P1M9), the log2 fold change in the assay with erlotinib is -0.08; in assay [1], 0.047; in assay [2] it was -0.004; in [3], 0.157; in assay [4], 0.001; in assay [5] it was 0.03. Further, the log2 fold change in assay [6] was -0.35 (active); in [7], 0.075; in [8], -0.039; with IRAK-1-4 Inhibitor I it was -0.08.
ACADM isoform 2 (UniProt P11310): the log2 fold change is -0.088 with erlotinib; 0.049 in assay [1]; -0.034 in [2]; 0.23 in assay [3]; 0.085 in assay [4]; 0.101 in [5]. Further, the log2 fold change was -0.032 in assay [6], -0.032 in assay [7], -0.003 in [8] and -0.007 with IRAK-1-4 Inhibitor I.
Regarding ANLN (UniProt Q9NQW6), the log2 fold change in the assay with erlotinib is -0.006; in assay [1], -0.142; in [2], 0.007; in [3], -0.019; in assay [4], -0.072; in assay [5], 0.01. Moreover, the log2 fold change in [6] was -0.019; in assay [7] it was -0.045; in assay [8] it was -0.002; in the assay with IRAK-1-4 Inhibitor I, -0.017.
For the target ALDH1L2 (UniProt Q3SY69), the log2 fold change was 0.005 with erlotinib; 0.025 in [1]; 0.011 in assay [2]; 0.037 in assay [3]; -0.02 in [4]; -0.004 in assay [5]. Further, the log2 fold change in assay [6] is -0.064; in assay [7], -0.018; in assay [8] it was 0.024; in the assay with IRAK-1-4 Inhibitor I, -0.011.
As to AP3D1 isoform 5 (UniProt O14617), the log2 fold change in the assay with erlotinib was -0.013; in assay [1], -0.004; in assay [2], -0.006; in [3], 0.011; in assay [4], 0.001; in assay [5], -0.007. For the same target, the log2 fold change is -0.015 in assay [6], -0.015 in assay [7], -0.001 in assay [8] and -0.003 in the assay with IRAK-1-4 Inhibitor I.
As for AIMP2 (UniProt Q13155), the log2 fold change with erlotinib was 0.021; in [1], 0.062; in [2], -0.01; in [3] it was 0.006; in assay [4], 0.002; in assay [5], -0.016. Besides, the log2 fold change was -0.001 in [6], 0.014 in assay [7], -0.036 in assay [8] and 0.008 with IRAK-1-4 Inhibitor I.
ALDH1B1 (UniProt P30837): the log2 fold change in the assay with erlotinib is -0.064; in [1], 0.027; in [2], -0.035; in assay [3], -0.004; in assay [4] it was 0.031; in [5] it was 0.009. For the same target, the log2 fold change was 0.262 (active) in assay [6], -0.025 in [7], 0.048 in [8] and 0.038 with IRAK-1-4 Inhibitor I.
Consider ARGLU1 (UniProt Q9NWB6), for which the log2 fold change with erlotinib is -0.008; in assay [1], 0.069; in assay [2] it was -0.039; in assay [3], 0.009; in assay [4], -0.034; in [5] it was -0.057. Moreover, the log2 fold change in assay [6] is -0.002; in assay [7], 0.003; in [8], -0.047; in the assay with IRAK-1-4 Inhibitor I, 0.025.
As for AFF1 isoform 2 (UniProt P51825), the log2 fold change was -0.001 with erlotinib; -0.085 in [1]; 0.027 in assay [2]; 0.071 in assay [3]; -0.068 in assay [4]; -0.007 in assay [5]. Besides, the log2 fold change in [6] is -0.041; in assay [7], -0.002; in assay [8], 0.005; in the assay with IRAK-1-4 Inhibitor I, 0.021.
Take ANKRD30B (UniProt Q9BXX2): the log2 fold change in the assay with erlotinib is 0.077; in assay [1], 0.106; in assay [2] it was -0.053; in assay [3], -0.115; in assay [4] it was 0.005; in [5], -0.032. Further, the log2 fold change was -0.047 in assay [6], -0.006 in assay [7], 0.124 in assay [8] and 0.095 with IRAK-1-4 Inhibitor I.
As for ADRM1 (UniProt Q16186), the log2 fold change with erlotinib was 0.007; in assay [1], -0.006; in assay [2], 0.007; in assay [3], -0.026; in assay [4], -0.016; in assay [5] it was 0.018. Besides, the log2 fold change in assay [6] was -0.088; in assay [7], 0.012; in [8], 0.007; in the assay with IRAK-1-4 Inhibitor I, 0.026.
With ACADS (UniProt P16219), the log2 fold change is -0.013 with erlotinib; 0.021 in [1]; -0.013 in [2]; 0.062 in [3]; -0.012 in assay [4]; 0.001 in assay [5]. In addition, the log2 fold change in assay [6] was -0.046; in [7], 0.01; in assay [8], 0.027; with IRAK-1-4 Inhibitor I, 0.017.
For the target ANKRD27 (UniProt Q96NW4), the log2 fold change in the assay with erlotinib is 0.087; in [1], -0.025; in [2] it was 0.07; in [3] it was 0.04; in assay [4], -0.033; in assay [5], 0.02. In addition, the log2 fold change was -0.094 in assay [6], -0.036 in [7], 0 in assay [8] and 0.014 with IRAK-1-4 Inhibitor I.
In the case of AMMECR1 (UniProt Q9Y4X0), the log2 fold change with erlotinib was 0.007; in [1] it was 0.003; in assay [2], 0.019; in assay [3], -0.045; in [4] it was 0.004; in assay [5], -0.009. In addition, the log2 fold change was -0.001 in [6], 0.009 in assay [7], 0.019 in assay [8] and 0.002 with IRAK-1-4 Inhibitor I.

Source of the values: the supplement of paper PMC10849652.
